# Reference: PubChem BioAssay (NCI)
# Compounds without any hit were thinned out: in the full panel of roughly 83,000, 20% have a hit.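 96-well plates, one dose, 48 hours. Percent growth reported; active if below 10.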 The source made the active and inactive calls.
# System: HL-60(TB) leukemia
# Assay: NCI-60 one-dose screen, 48 h (100 = growth as untreated, 0 = no growth, -100 = all killed)
# Conditions: 10 µM unless noted
row,Structure (SMILES),growth
1,O=C(N/N=C/[C@H](O)[C@H](O)[C@H](O)CO)c1ccc(NC(=O)c2cccnc2)cc1,100% (inactive)
2,COc1cc(/C=C/c2cn[nH]c2-c2ccc(C)cc2)cc(OC)c1OC,4.76% (active)
3,Cc1cccnc1NC(=S)Nc1ncccc1C,136% (inactive)
4,CCc1oc2ccccc2c1C(=O)c1cc(I)c(O)c(I)c1,10.1% (inactive)
5,C=C1CC[C@@H]2[C@](C)(COC(C)=O)[C@H](OC(C)=O)CC[C@@]2(C)[C@@H]1C/C=C1/C(=O)OC[C@H]1OC(C)=O,79.1% (inactive)
6,CCN(CC)CCCNc1cccc2c(C)cc(OC)nc12,106% (inactive)
7,O=C(NS(=O)(=O)c1ccccc1)n1cc(-c2ccncc2)c(-c2cc(O)cc(Cl)c2)n1,103% (inactive)
8,NCc1cn2cc(Cl)sc2n1,129% (inactive)
9,O=c1cc(C2NCCc3c2[nH]c2ccccc32)c2c(ccc3ccccc32)o1 (stereo not given),48.5% (inactive)
10,C[C@@H]1CCCCCCCCC[C@H](O)C(=O)C[C@@H](SC[C@@H](O)C(=O)O)C(=O)O1,86.8% (inactive)
11,Cc1ccc(S(=O)(=O)Oc2cc(OS(=O)(=O)c3ccc(C)cc3)cc(OS(=O)(=O)c3ccc(C)cc3)c2)cc1,107% (inactive)
12,O=C1CCC2=C3C4CCCCC4C(=O)C4CCCC(OC2C1)C34 (stereo not given),-17.1% (active)
13,O=C(O)c1cc2ccccc2s1,112% (inactive)
14,Cn1c(=O)cc2c3c(c(NCCCO)ccc31)C(=O)c1ccccc1-2,50.8% (inactive)
15,NCCOCCOc1ccccc1,108% (inactive)
16,CCCCCCCCCCCC[S+](C)CC(=O)[O-] (stereo not given),20.3% (inactive)
17,Cc1cc(-c2ccccc2)on1,89.2% (inactive)
18,C=C1CC[C@@H]2[C@](C)(COC(C)=O)[C@H](OC(C)=O)CC[C@@]2(C)[C@@H]1CC(NCc1ccc(F)cc1)C1=CCOC1=O (stereo not given in full),-9.52% (active)
19,COC(=O)C(Br)(C(=O)OC)C(Br)C(Br)C(Br)c1ccccc1 (stereo not given),7.57% (active)
20,Cc1cc(N2CCN(CC(=O)Nc3ccc4c(ccn4C)c3)CC2)nc(N2CCCCCC2)n1,74.7% (inactive)

row,Structure (SMILES),growth
1,C1CCc2onc(-c3noc4c3CCCCC4)c2CC1,102% (inactive)
2,NS(=O)(=O)c1ccc(Nc2nc3n[nH]c(Nc4ccccc4)c3c(=O)[nH]2)cc1,101% (inactive)
3,c1ccc2[nH]c(SSc3nc4ncncc4[nH]3)nc2c1,17.1% (inactive)
4,CC(C)CN1CC(C(=O)Nc2ccc3c(c2)-c2ccccc2C3)CC1=O (stereo not given),91.7% [50 µM] (inactive)
5,Fc1ccc2nc(-c3nc(-c4ccccc4)n4ccccc34)[nH]c2c1,67.6% (inactive)
6,S=C1SCN(CCc2ccccc2)CN1CCc1ccccc1,89.7% (inactive)
7,C#CCOc1nc(C)cc(C)c1C#N,89.5% (inactive)
8,Cc1ccc(/C=C(\C#N)n2nc3cccc(F)c3n2)cc1,86.6% (inactive)
9,C=Cc1cnc(Nc2ccc(OC)cc2)nc1NCCCNC(=O)C1CCC1,14.6% (inactive)
10,CCN(CC)c1ccc(/C=C2\SC(=O)C(Nc3nnc(-c4cccnc4SCc4ccccc4)o3)C2=O)cc1 (stereo not given),19.4% (inactive)
11,CS(=O)(=O)N1CCN(Cc2cc3nc(-c4cccc5[nH]ncc45)nc(N4CCOCC4)c3s2)CC1,23.6% (inactive)
12,Cc1ccc(Nc2nc(-c3cc(O)c(C)c(C)c3O)cs2)cc1,9.51% (active)
13,Nc1ccc(-c2ccc(N)c(Br)c2)cc1Br,7.99% (active)
14,C=CC(=O)N[C@@H](Cc1ccc(-c2cc(Cl)cc(Cl)c2)cc1)[C@@H](O)[C@H](O)C(=O)O,95.9% (inactive)
15,CN(C)CCC1(c2ccccc2)CCN(C)C1=O (stereo not given),109% (inactive)
16,COc1cc(C(O)C2C(=O)OCC2C2(c3ccc4c(c3)OCO4)SCCCS2)cc(OC)c1OC (stereo not given),91.8% (inactive)
17,COc1cc2c(cc1OC)C(=O)C(Br)CC2 (stereo not given),27.3% (inactive)
18,O=C1C=CC(Nc2ccccc2[N+](=O)[O-])C1Nc1ccccc1[N+](=O)[O-] (stereo not given),25.1% (inactive)
19,COc1cc(C(=O)c2cc(C)c3[nH]c4ccc(Cl)cc4c3c2C)cc(OC)c1OC,0.383% (active)
20,CCCCc1ccc(Nc2nnc(SCC(=O)NC(=O)NCC)s2)cc1,95.2% (inactive)
